Only a selection was taken, and hits are over-represented in it overall.
PNC inhibitor – perinucleolar compartment assembly inhibition; 140,000 compounds, 3.1% hits; PC3M PTB-GFP, PNC prevalence imaging, 16 h; active compounds read low; activity change (PNC), negative = inhibition, % at 10 µM;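 active = readout at or below -70, meaning at least 70% loss of cells showing the perinucleolar compartment, a nuclear body marking cancer cells; inconclusive = readout between -30 and a set limit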;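 note: plate controls were DMSO wells for no effect and camptothecin positive control wells for full effect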
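Compounds are pinned in duplicate onto adhered PC3M cells stably expressing GFP-tagged PTB and incubated 16 h at 37 C. Cells are then fixed, nuclei stained with Hoechst, and PNC-positive cells counted.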
IMPase cell inh – membrane-permeable compound that blocks inositol monophosphatase. P97697. CHO-M1 cells, IP1 accumulation, HTRF TR-FRET ratio. inhibition (IP1 accumulation), % at 46.1 µM. 120,000 tested, under 10 active. AID 901; active = well fitted curve in the direction sought with a large enough effect in the signal ratio, not every such curve was filed as active; inconclusive = small, poorly fitted or top-dose-only effect, or a change in a side signal; inactive = no such curve, though single readings can be large or run the other way; the % refers to the signal ratio;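 note: cells stimulated with carbachol in lithium chloride buffer; plate controls were DMSO basal wells for no effect and reference inhibitor wells for full effect; higher means more IMPase inhibition seen as more IP1 and lower FRET ratio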
Target sequence (P97697 whole entry, looked up): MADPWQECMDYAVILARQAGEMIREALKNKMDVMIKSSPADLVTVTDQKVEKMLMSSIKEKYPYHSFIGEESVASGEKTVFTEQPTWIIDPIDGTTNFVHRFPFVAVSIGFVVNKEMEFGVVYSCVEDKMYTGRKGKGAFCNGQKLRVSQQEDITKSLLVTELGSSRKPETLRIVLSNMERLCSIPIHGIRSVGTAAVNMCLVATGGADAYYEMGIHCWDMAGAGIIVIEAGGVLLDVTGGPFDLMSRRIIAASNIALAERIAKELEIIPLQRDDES
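CHO-M1, 2000 cells/well, cultured 16–30 h; cpd up to 46 uM; carbachol (50 uM solution, stimulation buffer w/ 50 mM LiCl, pH 7.4), 30 min 37C; IP-One TR-FRET, 10 min RT; Ex 320/Em 665, 620; Hill-fit AC50.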
12-hLO inh – 12-hLO (ALOX12) enzyme inhibition. purified 12-hLO, xylenol orange hydroperoxide absorbance. Potency, µM (titrated, usually from 57.1 µM), for inactives: at the highest dose activity change, negative = inhibition, usual class: inhibitors. 150,000 compounds, 0.12% hits; note: potency is the fitted concentration of half-maximal effect; nearly all actives have a fitted effect of over 55% in size
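Hydroperoxide formation by human 12-lipoxygenase from 40 uM arachidonic acid was followed colorimetrically via ferric-xylenol orange complex, using the 573/405 nm absorbance ratio. Enzyme concentration was 150 nM, with 30 min reaction at room temperature.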
IMPase Li inh – cell-permeable IMPase inhibitors with lithium potentiation; CHO-M1 cells, IP1 TR-FRET (IP-One), carbachol + lithium; 210,000 compounds, 0.35% hits; AID 1457; Potency, µM (highest dose often 59.4 µM), for inactives: at the top dose activity, negative = IMPase inhibition, most hits filed as inhibitors;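 note: IP1 builds up when IMPase is blocked and the TR-FRET signal falls; potency is the fitted concentration of half-maximal effect; plate controls were basal vehicle for no effect and high inhibitor control for full effect; nearly all actives have a fitted effect of over 50% in size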
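IP1 accumulation measured by competitive TR-FRET in lysed CHO-M1 cells after 30 min compound exposure at 37C, with a small lithium addition to potentiate weak responses. Hill-equation AC50 from ratio and donor-channel data.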
An asterisk follows results filed as active; ? = inconclusive; . = no result shown; [ ] = remark or other dose. Unless noted, calls come from the whole dose curve; as a rule, active = well fitted curve in the direction sought with a large enough effect; inconclusive = small, poorly fitted or top-dose-only effect, or another doubt; inactive = no such curve, though single readings can be large; an effect the other way counts as inactive or inconclusive. Unless noted, % is set by controls: 0 for no effect and ±100 for the full control effect.

SMILES	PNC inhibitor	IMPase cell inh	12-hLO inh	IMPase Li inh
COc1cc2nc(=S)n3[nH]c(COc4ccccc4C)nc3c2cc1OC	?	.	2%	-10%
CC(=O)Nc1ccc(NC(=O)C(C)Oc2ccc(Cl)cc2Cl)cc1 (stereo unspecified)	.	.	.	-1%
COC(=O)[C@@]1(Cc2ccccc2)[C@H]2c3cc(C(=O)N4CCCC4)n(Cc4ccc(OC)c(OC)c4)c3C[C@H]2CN1C(=O)c1ccccc1	.	.	-3%	16%
COc1ccc(N2CCN(C(=O)CSc3nnc4n3C(C)(C)Cc3ccccc3-4)CC2)cc1	-80*	-4	-2%	-2%[38.3 µM]
COC(=O)c1ccc(C)c(NS(=O)(=O)c2ccc(OC)cc2)c1	-94*	6	-10%	-5%[38.3 µM]
Cc1nc2ccccc2n1-c1ccccc1	?	-7	-6%	6%[38.3 µM]
Cc1ccc2cc3cc(C(=O)N(CC(=O)NC4CCCC4)c4cccc(C)c4C)sc3nc2c1	-106*	5	-1%	-1%[38.3 µM]
COc1ccccc1N1CCN(/N=C/c2cccc(OC)c2OC)CC1	.	.	.	10%
CCOC(=O)C1=C(C)N2C(=C(C#N)[C@@H]1c1ccc(C(=O)OC)cc1)SC[C@@]2(O)C(C)(C)C	5	9	-12%	35%[38.3 µM]
CCNC(=S)N1CCC(n2cnc3ccccc32)CC1	.	.	.	3%
c1ccc(C(c2cccc3c2ccc2ccccc23)[C@H](c2ccccc2)c2cccc3c2ccc2ccccc23)cc1 (stereo partly specified)	.	.	.	3%
NNC(=O)COc1cccc(Oc2ccccc2)c1	.	.	.	-8%
O=C(COc1ccc2oc(-c3ccccc3)cc(=O)c2c1)Nc1ccccc1	-112*	-2	-1%	?
O=C(NS(=O)(=O)c1ccccc1)c1ccccc1F	-122*	-2	2%	16%[38.3 µM]
O=C(Nc1cc(C(=O)N2CCCC2)ccc1N1CCCC1)c1ccccc1	-111*	9	-5%	28%[38.3 µM]
Cc1nnc(NC(=O)CSCc2ccccc2)s1	-106*	4	3%	26%[38.3 µM]
CSc1ncccc1C(=O)OCc1ccc(COC(=O)c2cccnc2SC)cc1	-108*	-11	6%	-8%[38.3 µM]
Cc1c(Cl)cccc1NC(=S)NCCC(c1ccccc1)c1ccccc1	?	.	7.9µM*	16%
O=C(O)C1C(=O)NCC1c1ccccc1 (stereo unspecified)	.	.	.	-6%
CCOC(=O)Cc1c(C)nc2c(-c3ccc(OC)cc3)c(C)nn2c1C	-1	0	-2%	34%[38.3 µM]
FC(F)(F)c1nnc2c(Sc3ccccc3)nc3ccccc3n12	-20	-11	1%	-24%
Cc1ncc(CSC(=N)N)n1Cc1ccccc1	.	.	-1%[11.4 µM]	8%
COc1ccc(N2C(=O)CC(N3CCN(C4CCc5ccccc5C4)CC3)C2=O)cc1 (stereo unspecified)	-121*	18	-1%	23%[38.3 µM]
CC(NC(=O)c1ccc(N(C)C)cc1)C(c1cccs1)N1CCN(C)CC1 (stereo unspecified)	?	17	2%	24%[38.3 µM]
CC1(C)CC(NC(=O)C23CCC(C)(/C(=N/O)C2)C3(C)C)CC(C)(C)N1 (stereo unspecified)	-118*	1	3%	-9%[38.3 µM]
SMILES	PNC inhibitor	IMPase cell inh	12-hLO inh	IMPase Li inh
Cc1ccc(N=Cc2c(C)[nH]n(-c3nc4ccccc4[nH]3)c2=O)cc1	-81*	.	-2%	-8%
Nc1cc(C(=O)O)c(O)c(S(=O)(=O)O)c1	.	.	-5%	?
O=C(NC(=S)Nc1ccc(S(=O)(=O)N2CCCCC2)cc1)c1cccs1	-20	.	4%	17%
CN(C)S(=O)(=O)c1cccc(-c2cn3ccccc3n2)c1	45	1	-11%	-6%[38.3 µM]
Cc1c(C(=O)Nc2ccccc2C(=O)N2CCOCC2)cccc1[N+](=O)[O-]	?	.	-1%	-9%
Cc1sc(NC(=O)C2CCCO2)c(C#N)c1C (stereo unspecified)	-92*	0	8%	27%[38.3 µM]
CCOC(=O)c1sc2nc(CC(=O)OC)nc(N3CCN(c4ccc(OC)cc4)CC3)c2c1C	-100*	1	-3%	62%[38.3 µM]
Cc1ccc(C(=O)NC(=S)Nc2cccc(NC(=O)c3ccccc3)c2)cc1[N+](=O)[O-]	-93*	.	?	0%
CC(=O)Nc1ccc(S(=O)(=O)NCC(=O)OCC(=O)N2CCCc3ccccc32)cc1	-100*	.	-3%	0%
COc1ccccc1N1CCN(c2nc(C)nc3c2oc2ccccc23)CC1	-102*	2	-14%	27%[38.3 µM]
CCCCNC(=O)Cc1c(O)c2ccccc2[nH]c1=O	-112*	6	8%	30%[38.3 µM]
C=C1CC[C@H](O)C/C1=C/C=C1\CCC[C@]2(C)C([C@H](C)CC[C@@H](O)C(C)(C)O)CC[C@@H]12 (stereo partly specified)	.	.	.	-8%
CCCCOC(=O)Nc1ccccc1C(=O)N1CCCC1	-113*	.	0%	-3%
CC(=O)NC(C)c1nc2ccccc2n1C(C)C (stereo unspecified)	-119*	2	4%	4%
CC(=O)c1cnc2nc(C)nn2c1C	-23	-2	1%	-2%[38.3 µM]
COCCNC(=O)C(OC(=O)c1nsc(Cl)c1Cl)C(C)C (stereo unspecified)	.	.	.	3%
CC(C)(C)NC(=O)c1cccc(NC(=O)c2ccco2)c1	-100*	0	-3%	1%
CC1Cc2cc(/C(O)=C3/C(=O)C(=O)N(CCCn4ccnc4)C3c3cccnc3)ccc2O1 (stereo unspecified)	13	-20	1%	11µM*
Cc1cc(C)cc(C(=O)Nc2ccc(N3CCN(S(C)(=O)=O)CC3)cc2)c1	.	.	.	4%
Nc1nc(SCC(=O)N2CCCC2)[nH]c(=O)c1-c1ccccc1	-9	12	5%	13%[38.3 µM]
COc1ccc(C(=O)Nc2ccc(C(=O)OCC(=O)c3ccccc3)cc2)cc1	11	3	2%	-3%[38.3 µM]
O=C(NC1CCCCC1)C(=S)N1CCCC1	.	.	.	6%
COc1ccc(C2C3=C(CCCC3=O)Nc3nc(SCc4ccccc4)nn32)cc1OC (stereo unspecified)	-86*	2	28%	-10%[38.3 µM]
O=C(O)c1cccc(NCc2ccncc2)c1	-81*	-8	-4%	20%[38.3 µM]
O=C(Nc1ccc2c(c1)OCCO2)N1CCN(c2ccc(F)cc2)CC1	-112*	0	1%	5%
SMILES	PNC inhibitor	IMPase cell inh	12-hLO inh	IMPase Li inh
CCC(=O)Nc1ccc(-c2csc(C)n2)cc1	-30	.	-1%	4%
CC(=O)N[C@H](CC(C)C)C(=O)O	.	.	-3%	24%
O=C1c2ccccc2C(=O)c2c(NC3CCCCC3)ccc(Nc3ccc(S(=O)(=O)O)cc3)c21	.	.	-13%[11.4 µM]	11%
COC(=O)Cn1c(=NC(=O)c2ccc([N+](=O)[O-])s2)sc2cc(Br)ccc21	-93*	.	-2%	-3%
Nc1ccc(C(=O)c2ccccc2C(=O)O)cc1Cl	-107*	-5	-3%	0%[38.3 µM]
CCOC(=O)N1CCN(S(=O)(=O)c2ccc3c(c2)oc(=O)n3C)CC1	-80*	7	-2%	7%[38.3 µM]
CCOC(=O)C1CCCN(C(=O)c2cn(CC)c(=O)c3cc(OC)c(OC)cc23)C1 (stereo unspecified)	10	5	0%	8%[38.3 µM]
Oc1ccc(/C=N/Nc2nccnc2Cl)c(O)c1	53	8	-22%	47%[38.3 µM]
Cc1ccccc1-n1c(=O)cc(N2CCc3ccccc32)[nH]c1=O	-108*	-1	4%	23%[38.3 µM]
